Values joined by “and” are separate entries in the source; they are usually repeats but may differ in a detail not shown here. Equal values may be shown once. Inconclusive results are not listed. Active and inactive are the calls of the source. Unless noted, the call rests on the fitted dose curve; in most records, active means well fitted curve in the direction sought with a large enough effect; inconclusive means small, poorly fitted or top-dose-only effect, or another doubt; inactive means no such curve, though single readings can be large; an effect the other way counts as inactive or inconclusive.
Assays:
MKL-2 = assay: qHTS assay to identify novel small-molecules to repurpose for Merkel cell carcinoma treatment (AID 1296009); conditions: MCC and control cell lines, CellTiter-Glo viability, 72 h; series mostly up to 46 µM; further: nearly all actives have a fitted effect of over 60% in size; further: potency means the concentration at half of the fitted maximal effect
How it was run: (§1)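 Cell viability measured by CellTiter-Glo following 72 hr compound treatment at 37 degree celsius, with NPC and MIPE libraries tested in 8- and 11-point concentration series.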

UISO = assay: as above; conditions: MCC and control cell lines, CellTiter-Glo viability, 72 h; series mostly up to 46 µM
How it was run: as §1

WaGa = assay: as above; conditions: MCC and control cell lines, CellTiter-Glo viability, 72 h; series mostly up to 46 µM
How it was run: as §1

C33A = assay: Primary qHTS to identify gynecologic anti-cancer compounds using libraries of approved drugs and bioactive compounds (AID 1345084); conditions: Gynecologic cancer cell panel viability, ATPlite luminescence, 48 h; series mostly up to 57.5 µM; further: nearly all actives have a fitted effect of over 55% in size; further: potency means the concentration at half of the fitted maximal effect
How it was run: (§2)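 Cells, 1,000 per well, plated 16 h, then exposed 48 h at 37 C to compounds. Viability by ATPlite luminescence after 15 min at room temperature.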

CASKI = assay: as above; conditions: Gynecologic cancer cell panel viability, ATPlite luminescence, 48 h; series mostly up to 57.5 µM
How it was run: as §2

Es-2 = assay: as above; conditions: Gynecologic cancer cell panel viability, ATPlite luminescence, 48 h; series mostly up to 57.5 µM
How it was run: as §2

HeLa = assay: as above; conditions: Gynecologic cancer cell panel viability, ATPlite luminescence, 48 h; series mostly up to 57.5 µM
How it was run: as §2

Hek293T = assay: as above; conditions: Gynecologic cancer cell panel viability, ATPlite luminescence, 48 h, control line for the selectivity index; series mostly up to 57.5 µM
How it was run: as §2

JEG-3 = assay: as above; conditions: Gynecologic cancer cell panel viability, ATPlite luminescence, 48 h; series mostly up to 57.5 µM
How it was run: as §2

OV90 = assay: as above; conditions: Gynecologic cancer cell panel viability, ATPlite luminescence, 48 h; series mostly up to 57.5 µM
How it was run: as §2

PA-1 = assay: as above; conditions: Gynecologic cancer cell panel viability, ATPlite luminescence, 48 h; series mostly up to 57.5 µM
How it was run: as §2

SKOV3 = assay: as above; conditions: Gynecologic cancer cell panel viability, ATPlite luminescence, 48 h; series mostly up to 57.5 µM
How it was run: as §2

Tov-21-G = assay: as above; conditions: Gynecologic cancer cell panel viability, ATPlite luminescence, 48 h; series mostly up to 57.5 µM
How it was run: as §2

Tov112D = assay: as above; conditions: Gynecologic cancer cell panel viability, ATPlite luminescence, 48 h; series mostly up to 57.5 µM
How it was run: as §2

[1] = Drug repurposing screens with cells derived from glioblastoma tumor samples (AID 1345199); conditions: GBM patient neurospheres viability, ATP luminescence, 48 h; further: nearly all actives have a fitted effect of over 40% in size; further: potency means the concentration at half of the fitted maximal effect; on activity, negative = cell killing: on the % scale 0 is the no-effect control and ±100 the full control effect
How it was run: (§3)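 Primary testing used CD133+ neurospheres from four GBM patients, seven concentrations, 48 h exposure and ATP-based viability; confirmation added three slower-growing patient lines.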

[2] = target: Nuclear receptor subfamily 1 group I member 2 (Rattus norvegicus) (UniProt Q9R1A7); assay: qHTS assay for small molecule activators of the rat pregnane X receptor (rPXR) signaling pathway (AID 651751; call rule not given here; further: 0% is about no effect); conditions: rPXR reporter cells, luciferase (One-Glo), 24 h
Chain of Nuclear receptor subfamily 1 group I member 2 (Rattus norvegicus) (Q9R1A7 whole entry, looked up): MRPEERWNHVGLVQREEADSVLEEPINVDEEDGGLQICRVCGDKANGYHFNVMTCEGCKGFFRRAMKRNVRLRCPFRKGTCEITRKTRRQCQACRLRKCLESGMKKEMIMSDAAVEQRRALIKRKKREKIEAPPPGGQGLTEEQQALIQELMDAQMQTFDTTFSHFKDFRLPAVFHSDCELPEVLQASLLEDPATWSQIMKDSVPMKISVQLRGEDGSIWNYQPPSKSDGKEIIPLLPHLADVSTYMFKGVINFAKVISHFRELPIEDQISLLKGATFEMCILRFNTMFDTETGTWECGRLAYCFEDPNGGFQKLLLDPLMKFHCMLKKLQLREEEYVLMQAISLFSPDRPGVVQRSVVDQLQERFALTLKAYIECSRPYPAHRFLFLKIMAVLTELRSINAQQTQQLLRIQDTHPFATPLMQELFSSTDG

NIH3T3 = assay: qHTS assay to identify novel small-molecules to repurpose for Merkel cell carcinoma treatment (AID 1296009); conditions: MCC and control cell lines, CellTiter-Glo viability, 72 h; at 44.8 µM (top of the series) unless noted; further: nearly all actives have a fitted effect of over 60% in size; further: potency means the concentration at half of the fitted maximal effect
How it was run: as §1

CAOV3 = assay: Primary qHTS to identify gynecologic anti-cancer compounds using libraries of approved drugs and bioactive compounds (AID 1345084); conditions: Gynecologic cancer cell panel viability, ATPlite luminescence, 48 h; series mostly up to 57.5 µM; further: nearly all actives have a fitted effect of over 55% in size; further: potency means the concentration at half of the fitted maximal effect
How it was run: as §2

[3] = qHTS assay to identify inhibitors of the type 1 interferon - major histocompatibility complex class I in skeletal muscle: Counter screen cell viability and HiBit confirmation (AID 1347412); conditions: iHSKM muscle cells + IFN-b, HiBiT or CellTiter-Glo, 24 h; further: potency means the concentration at half of the fitted maximal effect; nearly all actives have a fitted effect of over 60% in size
How it was run: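 CRISPR HLA-B*08:01-HiBit immortalized human myoblasts (C25cl48) stimulated with 4 ng/ml IFN-beta and compounds (12-point 1:3, top 46 uM final) for 24 h at 37 C. Duplicate plates read by HiBit lytic luminescence or CellTiter Glo ATP.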

astro = assay: Drug repurposing screens with cells derived from glioblastoma tumor samples (AID 1345199); conditions: viability, ATP luminescence, 48 h; series mostly up to 45.9 µM; further: nearly all actives have a fitted effect of over 40% in size; further: potency means the concentration at half of the fitted maximal effect; on activity, negative = cell killing: on the % scale 0 is the no-effect control and ±100 the full control effect
How it was run: as §3

[4] = at 46.1 µM (top of the series), tumour line C

c1ccc2sc(SSc3nc4ccccc4s3)nc2c1
inactive: Potency (MKL-2) | Potency (UISO) | Potency (WaGa) | Potency (C33A) | Potency (CASKI) | Potency (Es-2) | Potency (HeLa) | Potency (Hek293T) | Potency (JEG-3) | Potency (OV90) | Potency (PA-1) | Potency (SKOV3) | Potency (Tov-21-G) | Potency (Tov112D) | activity, negative = cell killing ([1]; at 45.9 µM (top of the series), tumour line B) -16.9% | activity, negative = cell killing ([1]; at 45.9 µM (top of the series), tumour line D) -20.4% | activity, negative = cell killing ([1]; at 46 µM (top of the series), tumour line A) -26.6% | activity, negative = cell killing [1, 4] -28% | max response [2] -2.5% and 11.1%

CN(CCCOc1ccc(Cc2ccccc2)cc1)CCC(=O)O
inactive: outcome (NIH3T3) | Potency (C33A) | Potency (CASKI) | Potency (Es-2) | Potency (HeLa) | Potency (Hek293T) | Potency (JEG-3) | Potency (OV90) | Potency (PA-1) | Potency (SKOV3) | Potency (Tov-21-G) | Potency (Tov112D)

O=[N+]([O-])c1ccc(CNc2nc(NCc3cccc(C(F)(F)F)c3)nc3nc[nH]c23)cc1
inactive: outcome (NIH3T3) | Potency (C33A) | Potency (CAOV3) | Potency (CASKI) | Potency (Es-2) | Potency (HeLa) | Potency (Hek293T) | Potency (JEG-3) | Potency (PA-1) | Potency (SKOV3) | Potency (Tov-21-G) | Potency (Tov112D)

CCCCCCCCCCCCOCCO
inactive: Potency (MKL-2) | Potency (UISO) | Potency (WaGa) | Potency (C33A) | Potency (CASKI) | Potency (Es-2) | Potency (HeLa) | Potency (Hek293T) | Potency (JEG-3) | Potency (OV90) | Potency (PA-1) | Potency (SKOV3) | Potency (Tov-21-G) | Potency (Tov112D)

CCCCCCOc1ccccc1C(N)=O
inactive: Potency (MKL-2) | Potency (C33A) | Potency (CASKI) | Potency (Es-2) | Potency (HeLa) | Potency (Hek293T) | Potency (JEG-3) | Potency (OV90) | Potency (PA-1) | Potency (SKOV3) | Potency (Tov-21-G) | Potency (Tov112D) | activity, negative = cell killing [1, 4] -6.65%
active: Potency ([1]; tumour line A) 14100 nM

[O-][n+]1ccccc1SSc1cccc[n+]1[O-]
inactive: Potency (HeLa) | activity, negative = cell killing [1, 4] -16.3%
active: Potency (MKL-2) 580 nM | Potency (UISO) 92 nM | Potency (WaGa) 517 nM | Potency (C33A) 1120 nM | Potency (CASKI) 2510 nM | Potency (Es-2) 1000 nM | Potency (Hek293T) 501 nM | Potency (JEG-3) 2000 nM | Potency (OV90) 1780 nM | Potency (PA-1) 1260 nM | Potency (SKOV3) 794 nM | Potency (Tov-21-G) 1410 nM | Potency (Tov112D) 2820 nM | Potency ([1]; tumour line A) 7080 nM | Potency ([1]; tumour line B) 15800 nM | Potency ([1]; tumour line D) 7080 nM | Potency ([3]; HiBiT) 496 nM | Potency ([3]; Viability) 991 nM

N=C1N=C(N)c2cc3ccccc3cc21
active: Potency (MKL-2) 24300 nM | Potency (UISO) 24300 nM | Potency (CASKI) 31600 nM | Potency (Hek293T) 39800 nM | Potency (PA-1) 35500 nM | Potency (Tov-21-G) 35500 nM

COc1cccc2c1C(=O)c1c(O)c3c(c(O)c1C2=O)C[C@@](O)(C(=O)CO)C[C@@H]3O[C@H]1C[C@H](N)[C@H](O[C@@H]2CCCCO2)[C@H](C)O1
inactive: Potency (HeLa)
active: Potency (MKL-2) 47.3 nM | Potency (UISO) 2990 nM | Potency (C33A) 10000 nM | Potency (CASKI) 12600 nM | Potency (Es-2) 7080 nM | Potency (Hek293T) 10000 nM | Potency (PA-1) 2510 nM | Potency (SKOV3) 12600 nM | Potency (Tov112D) 1580 nM | Potency (astro) 12600 nM
